Measured values as given in PubChem BioAssay AID2289 (National Center for Advancing Translational Sciences (NCATS), 2010).
Among all 340,000 compounds or so, about 3,300 (0.97%) were called active. Another 9% or so got no clear call; they are omitted. The call rests on the fitted dose curve; in most records, active means well fitted inhibition curve with a large enough effect; inconclusive means small, poorly fitted or top-dose-only effect, or effect the other way; inactive means flat fitted curve, though single readings scatter. The list shows a part of the results.

Test: qHTS Assay for Modulators of miRNAs and/or Inhibitors of miR-21; further: nearly all actives have a fitted effect of over 55% in size
Conditions: HeLa miR-21-FLuc reporter, luciferase luminescence, 48 h; actives lower the signal
Method in brief: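 Luminescence from a firefly luciferase reporter carrying a miR-21 binding site downstream, stably expressed under a CMV promoter in HeLa cells that make miR-21 endogenously, reports miRNA modulation after 48 h compound exposure up to approximately 40uM final.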
Potency means the concentration at half of the fitted maximal effect.

Potency, active:
COc1ccc(Nc2oc(-c3ccccc3)nc2C#N)cc1 1.85 µM
COc1ccc2oc(=N)c(C(=O)Nc3ccccc3Cl)cc2c1 0.414 µM
CC(C)Sc1nc(N)nc(-c2cccs2)c1C#N 2.93 µM
C/C(=N\NC(=O)c1nn(C)c(C)c1Br)c1cccc(NC(=O)c2ccoc2C)c1 3.69 µM
CCOC(=O)N/N=C/C(Cl)=C/c1ccccc1 10.4 µM
Cc1ccc(/C=C(\C#N)C(=O)Nc2cccc(Cl)c2)o1 1.47 µM
CCCC(=O)N1c2ccc(-c3csc(N)n3)cc2CC1C (stereo unspecified) 1.85 µM
CC(=O)c1ccc(NC(=O)/C(Cl)=C/c2ccccc2)cc1 5.21 µM
COc1ccccc1C(=O)OCc1cc(=O)n2nc(C3CC3)sc2n1 13.1 µM
NC(=O)c1ccccc1N/C=C/C(=O)c1cccs1 0.521 µM
Cc1cccc2nc(COc3ccc4ccccc4c3Br)cn12 2.07 µM
CCCc1ccc(OCc2ccc(C(=O)OC)o2)c(OC)c1 7.36 µM
CCN(CC)C(=O)c1cc(-c2ccccc2OC)on1 13.1 µM
Cc1ccc(NC(=O)CC(=O)c2ccccc2)cc1C 11.7 µM
COc1cc(CNc2ccc(NC(C)=O)cc2)ccc1OCc1ccccc1C 7.36 µM
CCCOc1ccc(-c2nc(N3CCN(C)CC3)c3ccccc3n2)cc1 2.93 µM
COc1ccccc1-c1ccc(NC2CCCCC2)nn1 7.36 µM
CCOC(=O)c1csc(-c2sccc2Br)n1 0.521 µM
COc1ccccc1N1CCN(/N=C\c2ccccc2)CC1 10.4 µM
Cc1csc(NC(=S)NC(=O)c2ccccc2)n1 1.31 µM
COc1ccc(C(=O)N2CCc3ccccc32)cc1 18.5 µM
Cc1ccc(C2=NNC3(CCOC(C)(C)C3)S2)cc1 (stereo unspecified) 3.69 µM
COc1ccc2c(c1)CCC/C2=N\NC(=O)c1ccoc1C 2.93 µM
CCn1c(C)nc2cc(C(=O)NNC(=S)Nc3ccccc3OC)ccc21 14.7 µM
O=C(NC(=S)Nc1ccc(Cl)cc1)c1ccccc1 4.65 µM
C/C(=N\NC(=O)c1nn(C)cc1Br)c1ccc(NC(=O)c2ccncc2)cc1 18.5 µM
Cc1nccc(-c2cc(-c3ccc(Cl)cc3Cl)no2)n1 2.33 µM
COC(=O)c1ccc(COc2ccc3c(c2)CCC3)o1 5.21 µM
CCN(CC)C(=O)c1cc(-c2ccc(Cl)cc2)on1 4.65 µM
CCc1ccc(OCc2ccc(C(=O)OC)o2)cc1 5.21 µM
CN(C)S(=O)(=O)Oc1cccc(C(=O)Nc2ccccc2Cl)c1 8.26 µM
CC1CCN(c2nc3ccc(C(=O)NCCCN4CCCCC4)cc3s2)CC1 0.0927 µM
O=S(=O)(Nc1ccc(-c2nc3cccnc3s2)cc1)c1cc(F)ccc1F 16.5 µM
CNC(=O)c1sc(-c2ccc(Cl)cc2)nc1C 6.56 µM
COc1ccccc1C(=O)Nc1nnc(SCC(=O)NC2CCCC2)s1 0.414 µM
Cc1ccc2nc(NC(=S)NC(=O)c3ccco3)sc2c1 0.736 µM
COC(=O)Nc1nnc(/C=C/c2ccc(OC)cc2)s1 4.14 µM
Cc1nn(-c2ccccc2)c(Cl)c1/C=N/NC(=O)c1ccc(NS(=O)(=O)c2cccs2)cc1 4.14 µM
Cc1cc(C)n2nc(-c3ccc(Cl)cc3)cc2n1 1.17 µM
Brc1ccccc1/C=N/Nc1ccc2ccccc2n1 1.17 µM
Cc1cccc2sc(NC(=O)C3CCCO3)nc12 (stereo unspecified) 13.1 µM
O=C(Nc1ccc(Cl)cc1Cl)c1ccc2ncsc2c1 2.33 µM
COc1ccc(-c2cc(C(=O)NC3CCCC3)no2)cc1 1.17 µM
CC(C)n1cnc2cc(NCc3ccco3)ccc21 11.7 µM
Cc1ccc(N2C(=O)c3ccccc3NC2(C(=O)O)c2ccccc2)cc1Cl (stereo unspecified) 2.93 µM
COc1ccc(-c2nc3c(Br)c(N)c(Br)cc3o2)cc1 2.07 µM
Cc1ccc(/C=C2\SC(N3CCCC3)=NC2=O)cc1 16.5 µM
Clc1cccc(CSc2ncn(-c3ccccc3)n2)c1 16.5 µM
Cc1nnc(OCc2nc3ccccc3n2C)c2ccccc12 16.5 µM
Cc1cc(N)ccc1N=Nc1c(C)n(C)n(-c2ccccc2)c1=O 14.7 µM
Cc1cccc(OCCn2nnc3sc4c(c3c2=O)CCCC4)c1 18.5 µM
O=C(O)c1cc(N/N=C/c2cccc3ccccc23)ccc1Cl 3.29 µM
COc1ccc(C(=O)OCc2csc(C)n2)c(O)c1 7.36 µM
CC(C)(CO)NC(=O)c1ccc2c(c1)C(=O)c1ccccc1-2 5.21 µM
COc1ccc2oc(=O)c(-c3nc4ccccc4o3)cc2c1 9.27 µM
COCCn1c(SCc2nc3ccccc3s2)nc2ccccc21 8.26 µM
COc1ccccc1NC(=O)c1ccc2nsnc2c1 7.36 µM
COc1cccc(C(=O)/C=C/Nc2ccc(S(=O)(=O)Nc3ncccn3)cc2)c1 11.7 µM
Nc1c(C(=O)N2CCCCC2)sc2nc3c(cc12)CCCC3 1.31 µM
Oc1cccc(-c2nc3ccc4ccccc4c3c3c2CCC3)c1 5.21 µM
Nc1c(C(=O)c2cccs2)sc2nsc(SCCN3CCCCC3)c12 4.14 µM
O=C(c1ccccc1)c1c(O)nc(-c2ccccc2)n(-c2ccccc2)c1=O 13.1 µM
COc1ccc(Nc2nc(N)nc(CSC(=S)N3CCCCC3)n2)cc1 14.7 µM
O=C(/C=C/c1ccccc1[N+](=O)[O-])Nc1cccnc1 7.36 µM
Nc1c(C(=O)N/N=C/c2ccccc2)cnn1-c1ccccc1 1.47 µM
O=C(/C=C/c1ccc(F)cc1)NCCC1=CCCCC1 7.36 µM
COC(=O)c1ccc(COc2ccc(C)cc2[N+](=O)[O-])o1 13.1 µM
FC(F)(F)c1cc(Cl)c2nc(-c3ccccc3)cn2c1 0.369 µM
Cc1cc(C(=O)CSc2ccccc2)cc(C)c1O 9.27 µM
Nc1nc(CSC(=S)N2CCCCC2)nc(Nc2ccccc2)n1 11.7 µM
O=c1[nH]c2ccccc2c2cn(-c3ccccc3)nc12 4.65 µM
Cc1ccc(-c2cc(C(=O)NC3CCCC3)no2)cc1 1.31 µM
O=C(Nc1ccccc1Cl)c1ccc(-c2ccccn2)s1 0.826 µM
O=C(Nc1ncc(Cc2cccc(Cl)c2Cl)s1)C1CCCO1 (stereo unspecified) 7.36 µM
Cc1nc2ccccc2c(=O)n1/N=C/c1ccccc1Cl 6.56 µM
Cc1ccc(NC(=O)C2Cc3ccccc3O/C2=N\O)cc1C (stereo unspecified) 14.7 µM
Cc1[nH]c2ccc(C(=O)N3CCCCC3)cc2c1C 2.07 µM
Cc1cccc(-n2nnc(-c3nc(-c4cccs4)no3)c2N)c1 0.329 µM
Cc1cc(N2CCOCC2)n2ncc(-c3ccccc3Cl)c2n1 1.65 µM
Cc1ccc(OCCCSc2ncccn2)cc1C 14.7 µM
CNC(=O)c1ccc(-c2nc(-c3ccccc3)cs2)cc1 3.29 µM
Clc1ccc(-c2nc(-c3cnccn3)no2)cc1 0.521 µM
O=C(c1ccc(-c2cc(Cl)ccc2Cl)o1)N1CCOCC1 18.5 µM
NNc1ccc(Cl)c(C(=O)O)c1 6.56 µM
COc1ccc2nc(SCC(C)=O)c(C#N)cc2c1 0.165 µM
O=C(NC1CCCC1)c1cc(-c2cccs2)on1 2.33 µM
Cc1nn(-c2ccccc2)c(Cl)c1/C=N/Nc1nc2ccccc2[nH]1 0.293 µM
N#Cc1c(N)nc2c(c1N)CC(COc1ccccc1)O2 (stereo unspecified) 7.36 µM
Clc1ccc2nc(CSCc3ccccc3)cn2c1 2.93 µM
CC(=O)Nc1ccc(-c2csc(NCc3ccco3)n2)cc1 4.14 µM
Fc1cccc(NCc2ccccc2-c2nnc(-c3ccccc3Cl)o2)c1 1.04 µM
O=C(c1ccco1)N1CCN(C(c2ccccn2)c2nnnn2C2CCCC2)CC1 (stereo unspecified) 7.36 µM
O=C(O)c1ccc(-c2nc(-c3ccccc3)cs2)cc1 2.61 µM
O=C(N/N=C1\CCc2ccccc21)c1ccccc1Cl 1.85 µM
COc1ccccc1OCC(=O)Nc1ccc2c(c1)OCCO2 8.26 µM
CCOC(=O)c1sc(-c2ccccc2)cc1N 3.98 µM
C/C(=N\Nc1ccc(Cl)c(C(=O)O)c1)c1cccc([N+](=O)[O-])c1 13.1 µM
O=C(Nc1nc2c(F)cc(F)cc2s1)c1ccc2c(c1)OCCO2 0.0826 µM
COc1ccc(CNC(=O)CSCc2ccccc2Cl)cc1 13.1 µM
O=C(/C=C/Nc1ccccc1O)c1ccco1 18.5 µM
CCn1c(C)cc(/C=C2/SC(=S)NC2=O)c1C 10.4 µM
COc1ccc(-c2nnc(-c3ccc(F)cc3)o2)cc1 1.04 µM
CCOc1ccc(N=C(/C(C(=O)C(=O)N2CCOCC2)=C(\O)c2ccccc2)c2ccccc2)cc1 3.69 µM
S=c1[nH]nc(-c2ccc(Cl)cc2Cl)n1-c1ccccc1 5.21 µM
O=C(Cc1ccccc1[N+](=O)[O-])NCc1ccc(Cl)cc1 14.7 µM
CC(C)(C)OC(=O)N/N=C\C=C\c1ccc2c(c1)OCO2 3.69 µM
